{
  "source": "PubChem BioAssay (NCATS)",
  "note": "Records with an inconclusive call do not appear. Entries that show only a call come without a potency. Active and inactive are the calls of the source. Calls come from the whole dose curve; as a rule, active = well fitted cell-killing curve with a large enough effect; inconclusive = small, poorly fitted or top-dose-only effect; inactive = flat fitted curve, though single readings scatter. Potency is the fitted concentration of half-maximal effect.",
  "data": [
    {"test": "Cell Viability - LYMP2-017 (AID 972); note: nearly all actives have a fitted effect of over 55% in size", "details": "LYMP2-017 lymphoblastoid cell viability; series mostly up to 92.2 µM", "excerpt": "NIH Chemical Genomics Center [NCGC]\nNIH Molecular Libraries Screening Centers Network [MLSCN]\nNational Institutes of Environmental Health Sciences [NIEHS]\nNational Toxicology Program [NTP]\nWe have developed a 1536-well cell-based assay for quantitative high throughput screening (qHTS) against a number of cell lines to determine in vitro cytotoxicity of small molecules. This particular assay uses a human lymphoblastoid cell line (LYMP2-017) purchased from Coriell Institute for Medical Research.\nNCGC Assay Protocol Summary:\nThe CellTiter-Glo luminescent cell viability assay (Promega) is a homogeneous method to measure the number of viable cells in culture. The end point readout of this assay is based on quantitation of intracellular ATP, an indicator of metabolic activity, using the luciferase reaction. Luciferase catalyzes the oxidation of beetle Luciferin to oxyluciferin and light in the presence of ATP. The luminescent signal is proportional to amount of ATP present.\nUsing the CellTiter-Glo luminescent cell viability assay, the amount of cellular ATP was measured in the lymphoblastoid cell line with complete culture medium following compound treatment for 24 hours. The assay was performed in opaque white Kalypsys 1536-well plates. In the screen, tetraoctylammonium bromide was used as positive control. Library compounds were measured for their ability to cause acute toxicity in the cell line, as reflected by a decrease in intracellular ATP levels, in a concentration-dependent manner. […] AC50 values were determined from concentration-response data modeled with the standard Hill equation.\nqHTS protocol for CellTiter Glo lymphoblastoid cellular assay\n[Step] [Parameter] [Value] [Description]\n1. Reagent; 5 uL; 2500 lymphoblastoid cells/well\n2. Time; 5 hr; 37 C incubation\n4. Controls; 23 nL; Tetraoctylammonium bromide 6.4pM to 92 uM\n5. Time; 24 hr; 37 C incubation\n6. Reagent; 5 uL; CellTiter Glo reagent\n7. Time; 30 min; Room Temperature\n8. Detection; Luminescence; Viewlux plate reader\nKeywords: cell viability, cytotoxicity, lymphoblastoid cell line, luminescence, NTPHTS, NTPHTS_NCGC, NIEHS, DSSTox, MLSMR, MLSCN, NIH Roadmap, qHTS, NCGC", "values": [
      {"smiles": "Brc1ccccc1-c1ccccc1", "Potency": "inactive"},
      {"smiles": "CC(C)(c1ccc(O)cc1)c1ccc(O)cc1", "Potency": "inactive"},
      {"smiles": "Nc1c2ccccc2nc2ccccc12", "Potency": "15.8 µM (active)"},
      {"smiles": "Oc1ccccc1", "Potency": "inactive"},
      {"smiles": "OCc1c[nH]c2ccccc12", "Potency": "inactive"},
      {"smiles": "CC(=O)OC/C=C(C)/C=C/C=C(C)/C=C/C1=C(C)CCCC1(C)C", "Potency": "50.1 µM (active)"},
      {"smiles": "Nc1cccc2c(N)cccc12", "Potency": "inactive"},
      {"smiles": "O=C(Oc1ccccc1)c1ccccc1O", "Potency": "inactive"},
      {"smiles": "CC(C)(C)c1ccc(O)c(O)c1", "Potency": "39.8 µM (active)"},
      {"smiles": "Cc1cc(C(C)(C)C)c(O)c(C(C)(C)C)c1", "Potency": "inactive"},
      {"smiles": "CCCCC(CC)COC(=O)c1ccccc1C(=O)O", "note": "(stereo not given)", "Potency": "inactive"},
      {"smiles": "Cc1ccc(O)cc1", "Potency": "inactive"},
      {"smiles": "O=C(c1ccccc1)c1ccccc1", "Potency": "inactive"},
      {"smiles": "COc1cc(C=O)ccc1O", "Potency": "inactive"},
      {"smiles": "Nc1ccc(O)cc1", "Potency": "39.8 µM (active)"},
      {"smiles": "CCCCCCCCCCCCCCCC[n+]1ccccc1", "Potency": "25.1 µM (active)"},
      {"smiles": "CC(C)C(C)(C)C(C)(C)C(C)(C)S", "Potency": "inactive"},
      {"smiles": "c1ccc2occc2c1", "Potency": "inactive"},
      {"smiles": "C1=CC2C3C=CC(C3)C2C1", "note": "(stereo not given)", "Potency": "inactive"},
      {"smiles": "O=C(NO)c1ccccc1", "Potency": "inactive"}
    ]}
  ]
}
